Assay outcomes: PubChem, National Center for Advancing Translational Sciences (NCATS)
Sm TGR inh – inhibitors of Schistosoma mansoni thioredoxin glutathione reductase | Q962Y6 | purified TGR, DTNB reduction, TNB absorbance 405 nm | Potency, µM (highest dose often 114 µM), for inactives: at the top dose activity change, negative = inhibition, actives largely listed as inhibitors | actives 3% (n = 360,000) | AID 485364; note: potency is the fitted concentration of half-maximal effect; nearly all actives have a fitted effect of over 60% in size
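Kinetic colorimetric format: TGR-catalysed, NADPH-driven DTNB reduction monitored via TNB absorbance. Enzyme dispensed at 20 nM; compound exposure 15 min at room temperature before reaction start.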
Pf growth 48h – P. falciparum growth inhibition at 48 hours (one generation) | P. falciparum luciferase growth in erythrocytes, 48 h | Potency, µM (titrated, usually from 28.7 µM), for inactives: top-dose activity change, negative = inhibition, most hits filed as inhibitors | actives 5.9% (n = 310,000) | AID 504832; note: potency is the fitted concentration of half-maximal effect
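Luciferase-expressing parasites in RBCs, 2% Hct / 0.1% parasitemia final; RPMI 1640 + 0.5% Albumax; 37 C, 5% CO2, one generation; luminescence read-out, lower signal = inhibition.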
HCMV inh – human cytomegalovirus inhibition. HFF cells, HCMV-luciferase reporter, 72 h; active compounds read low. activity change, negative = inhibition, % at 57.5 µM. AID 1259415. actives 4.5% (n = 410,000); in the data active = activity change below about -60%; inconclusive = no clear call, values can overlap the other calls; inactive = above about -39%
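Steps: HFFs plated, 16 h 37C; compounds added; HCMV-luciferase added to MOI 1 PFU/cell; 72 h 37C; OneGlo reagent, 5 min room temperature; luminescence read, normalized to controls.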
Pf growth 96h – P. falciparum growth inhibition at 96 hours; P. falciparum luciferase reporter growth, 96 h; Potency, µM (top dose mostly 28.7 µM), inactives show at the top dose activity change, negative = inhibition, most hits filed as inhibitors; actives 6.9% (n = 320,000); AID 504834; note: potency is the fitted concentration of half-maximal effect
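Delayed-death screen, second-generation endpoint: infected erythrocytes, 2% hematocrit, 0.05% parasitemia final; 96 hours at 37 C, 5% CO2; luciferase detection reagent; luminescence decrease equals reduced growth.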
Giardia FBPA inh – Giardia lamblia aldolase inhibition; A8B2U2; purified Giardia FBPA; Potency, µM (top dose mostly 59.6 µM), for inactives: at the highest dose activity, negative = inhibition, most hits filed as inhibitors; actives 0.71% (n = 290,000); note: potency is the fitted concentration of half-maximal effect; nearly all actives have a fitted effect of over 55% in size
Target sequence (A8B2U2 whole entry, looked up): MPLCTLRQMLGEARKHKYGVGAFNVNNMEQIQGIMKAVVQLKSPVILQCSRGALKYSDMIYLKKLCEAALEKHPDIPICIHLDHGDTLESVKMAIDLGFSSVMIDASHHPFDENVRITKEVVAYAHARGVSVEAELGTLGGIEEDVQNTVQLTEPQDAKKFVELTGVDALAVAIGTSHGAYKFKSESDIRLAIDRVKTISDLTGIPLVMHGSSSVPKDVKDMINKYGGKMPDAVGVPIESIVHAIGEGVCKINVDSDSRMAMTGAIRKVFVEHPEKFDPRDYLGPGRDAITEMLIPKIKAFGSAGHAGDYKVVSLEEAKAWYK
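40 nM FBPA preincubated 10 min at RT with compound (up to 57.5 uM final), then substrate plus GAPDH/TPI/NAD/arsenate coupling and diaphorase/resazurin added. Fluorescence read after 20 min at RT, 525/598 nm.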
An asterisk follows results filed as active; u = inconclusive; x = not tested or not shown; ! = a repeat was not active; [ ] = remark or other dose. Shown are actives, neighbours in structure and some others; about 14% of the full set was active somewhere. Unless noted, calls come from the whole dose curve; as a rule, active = well fitted curve in the direction sought with a large enough effect; inconclusive = small, poorly fitted or top-dose-only effect, or another doubt; inactive = no such curve, though single readings can be large; an effect the other way counts as inactive or inconclusive. % is set by controls: 0 for no effect and ±100 for the full control effect.

SMILES	Sm TGR inh	Pf growth 48h	HCMV inh	Pf growth 96h	Giardia FBPA inh
O=C(C=Cc1ccccc1)c1ccc([N+](=O)[O-])cc1	x	x	2	x	x
COCCN(CC(=O)NC1CCCCC1)C(=O)/C=C/C(=O)c1ccc(OC)cc1O	-14%	16%	-112*	u	1%
N/C(=N\N=C\c1ccc(Br)o1)c1nonc1N	40µM*	120%	56	105%	1%
CN(Cc1nccn1C)C(=O)CC1C(=O)NCCN1Cc1ccc(F)cc1Cl (stereo unspecified)	-36%	27%	u	0%	-13%
COc1cc2c(cc1N)-c1ccc(N)cc1C2=O	x	x	18	x	x
CC(=O)c1cccc(-c2cnc3c(NC=O)cc(-c4ccc(F)cc4)cn23)c1	x	x	1	x	x
Cn1c(N)c(C(=O)COC(=O)c2ccccc2C(=O)c2ccccc2)c(=O)n(C)c1=O	-17%	13µM*	0	-113%	x
CCN1C(=O)[C@@H]2[C@@H](c3ccc(-c4ccc5c(c4)OCO5)c(OC)c3)N3CCCC[C@@]3(C(=O)OC)[C@@H]2C1=O	-16%	4.7µM*	-12	12µM*	x
COc1ccccc1C1CCCN1Cc1nc(-c2ccc(C)s2)oc1C (stereo unspecified)	u	4.7µM*	-99*	5%	-3%
N#Cc1c(SCC(=O)OCc2ccccc2)nsc1SCC(=O)OCc1ccccc1	-6%	x	30	-10%	0%
N=c1c2c(ncn1Cc1ccco1)Oc1cc(O)ccc1C2c1ccccc1 (stereo unspecified)	u	12µM*	-17	u	-1%
COc1ccc(C(=O)NCCn2cc(SCC(=O)Nc3ccc(F)cc3)c3ccccc32)cc1	11%	x	0	x	x
O=C(O)c1ccc(Cn2cc(/C=C\[N+](=O)[O-])c3ccccc32)o1	3.2µM*	-20%	26	87%	17%
Cc1ccc(NC(=O)c2ccncc2)cc1S(=O)(=O)N(C)C	1%	18%	1	12%	1%
COc1ccc(C2=CC3=C(Br)C(=O)C(C)(OC(=O)CCc4ccccc4)C(=O)C3=CO2)cc1 (stereo unspecified)	x	x	x	x	-4%
Cc1ccc(-c2nn(-c3ccccc3)cc2CO)o1	45µM*	489%	10	44%	2%
CN1CCc2c(C#N)c(N3CCOCC3)nc(NCC3CCCO3)c2C1 (stereo unspecified)	-2%	u	-21	u	-27%
N#CC12CCCCC1CC1CCCCC1(C#N)N2N (stereo unspecified)	0%	13µM*	-7	u	u
Cc1cc(CN(C)C(=O)CC2C(=O)NCCN2Cc2c(F)cccc2Cl)n[nH]1 (stereo unspecified)	40µM*	3%	-32	u	-20%
O=C1CSc2ccc(C(=O)N3CCCCC3)cc2N1	x	x	-68*	x	x
CCOC(=O)c1sc(NC(=O)c2ccc(S(=O)(=O)N3CCOCC3)cc2)cc1C	0%	u	-20	5.9µM*	1%
COC(=O)C1=CN(Cc2ccc(OC)cc2)C=C(C(=O)OC)C1c1ccsc1	x	7.4µM*	-7	38%	-3%
O=C(CCC(=O)NNC(=O)c1ccccc1[N+](=O)[O-])NCc1ccccc1	x	15%	-12	16%	-6%
COC(=O)CN1C(=O)CSc2ccc(S(=O)(=O)Nc3ccc(C)c(Cl)c3)cc21	6%	x	u	x	x
Cc1cc(C)c(S(=O)(=O)Nc2ccc(Cl)cn2)c(C)c1	4%	10µM*	-6	20%	-12%
SMILES	Sm TGR inh	Pf growth 48h	HCMV inh	Pf growth 96h	Giardia FBPA inh
CC1(C)CC(=O)C2=C(C1)O[C@@]1(c3ccsc3)Cc3cc(C#N)ccc3C2O1	u	1.5µM*	x	u	16%[12.9 µM]
O=C(Nc1ccc(N2CCOCC2)cc1)c1csc([C@H]2C[C@H](O)[C@@H](CO)O2)n1	x	x	31	x	x
O=C(Nc1nc2cc3c(cc2s1)OCO3)C1=COCCO1	-4%	32%	-71*	-12%	-30%
CCC(Sc1nc2sc(C(=O)OC)c(C)c2c(=O)n1N)C(=O)NCC1CCCO1 (stereo unspecified)	-30%	u	-1	4.7µM*	5%
COc1ccc(-c2csc3ncnc(N4CCN(c5ccccc5Cl)CC4)c23)cc1	8%	u	-40	u	x
O=C(CSCc1cccc(Cl)c1)Nc1ccccc1-c1ccccc1	7%	-22%	-63*	11%	-1%
Cc1ccsc1C(=O)NC1CCCN(Cc2ccc(Cl)cc2)C1 (stereo unspecified)	-6%	u	-27	-5%	x
Cc1ccc(F)c(Oc2cc(NN3CCCCC3)c([N+](=O)[O-])cc2[N+](=O)[O-])c1	2%	u	-15	12µM*	17%
Cc1ccccc1NC(=O)N1CCCN(c2ccc(C#N)cn2)CC1	-3%	u	49	u	0%
COc1cc2cc(CN(CCc3cccc(C)c3)C(=S)NCCCN3CCOCC3)c(=O)[nH]c2cc1OC	-4%	u	-82*	3%	2%
O=C(CCCn1c(=O)oc2ccccc21)Nc1ccccc1	-5%	-23%	-36	-5%	x
O=C(CC[C@H]1O[C@@H](n2ccc(=O)[nH]c2=O)[C@H](O)[C@@H]1O)N[C@@H](Cc1ccccc1)C(=O)NCc1ccccc1	x	x	17	x	x
Cc1nc2ccc([N+](=O)[O-])cc2c(=O)n1Cc1ccc([N+](=O)[O-])cc1	-6%	15%	16	-17%	-5%
Cc1ccc2nc(-c3ccncc3)cc(-c3ccccc3)c2c1	-14%	10µM*	6	9.3µM*	1%
CCN1C(=O)c2ccccc2Sc2ccc(C(=O)NCCCN3CCCCC3)cc21	-9%	-17%	-33	10µM*	x
O=C(c1sc2ccccc2c1Cl)N1CCC2(CC1)OCCO2	6%	26%	-4	-3%	2%
CCC(C)(C)n1nnnc1C(c1cccs1)N1CCCCC1 (stereo unspecified)	4%	-16%	22	8%	5%
Cc1ccc(NC(=O)CCC(=O)OCC(=O)c2ccc(Oc3ccc([N+](=O)[O-])cc3)cc2)cc1C	-24%	-5%	9	u	3%
C=CCSC1=N/C(=C\c2ccc(C)o2)C(=O)S1	40µM*	x	4	53%	-23%
CC(C)(C)c1nnc(NC(=O)COc2ccc3c(c2)OCO3)s1	-7%	104%	33	u	x
COc1cc(-c2nc3cnccn3c2Nc2ccccc2)ccc1O	-15%	u	196	5.2µM*	0%
CS(=O)(=O)n1nc(OC(=O)c2cccc3ccccc23)cc1N	0%	20%	203	5.2µM*	-4%
CCc1nc(NCC2CC2)c2nnn(Cc3ccccc3)c2n1	x	x	2	x	x
CCN1CCN(C(=O)c2c(C)nn(-c3ccc(F)cc3)c2-n2cccc2)CC1	-1%	x	-2	x	x
CN1CCC(=C2c3ccccc3Sc3ccccc32)CC1	x	4.3µM*	3	u	-1%
